Source: PubChem BioAssay (The Scripps Research Institute Molecular Screening Center)
Sampled rows, rich in hits. Any-hit rate of the full collection: about 3.4%.
MITF primary: inhibitors of human MITF | O75030 | AlphaScreen MITF homodimerization, bead proximity signal | inhibition, % at 2.6 µM | hit rate 0.91% among 650,000; in the data active = inhibition above about 50%;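 note: 0% = vehicle wells with protein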
FBW7 activator: activators of human E3 ligase FBW7; hit rate 0.13% among 650,000; normalized activity (activation), % at 26.1 µM; AID 1259310; Q969H0; AlphaScreen FBW7–phospho-cyclin E peptide binding, activator screen; in the data active = normalized activity above about 1.9%;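 note: purified mutant Fbw7 with reduced substrate affinity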
TEAD-YAP inh: TEAD-YAP interaction inhibition. inhibition, % at 9.12 µM. AID 1259422. hit rate 1.4% among 640,000. HEK-TIYL cells, TEAD-Gal4/YAP UAS-luciferase luminescence; in the data active = inhibition above about 32%;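 note: 0% = median of test compound wells and 100% = reference inhibitor wells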
GPR151 ag: human GPR151 activation; hit rate 1% among 650,000; Q8TDV0; activation, % at 11.2 µM; PathHunter beta-arrestin GPR151 cells, luminescence; in the data active = activation above about 4.9%;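 note: 0% = median of compound wells and 100% = cells with positive control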
Target sequence (Q8TDV0 whole entry, looked up): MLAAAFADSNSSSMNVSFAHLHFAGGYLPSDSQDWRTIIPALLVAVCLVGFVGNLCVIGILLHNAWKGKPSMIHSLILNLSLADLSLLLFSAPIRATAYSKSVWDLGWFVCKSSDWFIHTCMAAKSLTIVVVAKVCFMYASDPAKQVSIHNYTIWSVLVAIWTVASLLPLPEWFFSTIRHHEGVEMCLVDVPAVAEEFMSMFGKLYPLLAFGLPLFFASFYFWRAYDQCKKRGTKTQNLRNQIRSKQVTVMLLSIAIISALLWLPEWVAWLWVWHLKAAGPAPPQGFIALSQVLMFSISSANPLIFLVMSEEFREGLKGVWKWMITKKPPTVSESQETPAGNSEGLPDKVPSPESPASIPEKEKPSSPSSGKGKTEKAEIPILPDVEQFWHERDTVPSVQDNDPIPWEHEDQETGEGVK
MITF inh conf: confirmation of human MITF inhibitors | shares compounds with MITF primary | AlphaScreen MITF homodimerization, biotin/His-MITF beads | inhibition, % at 2.6 µM | hit rate 16% among 4,700 | AID 1259372;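 active = inhibition above a cutoff derived from the DMSO control wells, cut at about 28% in these data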;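 note: 0% = MITF dimer wells with DMSO only; inhibitors lower the bead chemiluminescence by keeping MITF from dimerizing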
AS interf DR: optically interferes with AlphaScreen signal in dose response; shares compounds with MITF primary; AlphaScreen optical interference counterscreen, cell-free; IC50, µM; hit rate 6% among 480; call rule not given here
AS interf ctr: optically interferes with AlphaScreen signal. shares compounds with MITF primary. LysRS AlphaScreen counterscreen, signal interference, triplicate. inhibition, % at 2.6 µM. hit rate 7.6% among 4,700. AID 1259376;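 active = inhibition above a cutoff derived from the DMSO control wells, cut at about 30% in these data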
* hit, by the source's call; / = no result shown.

SMILES	MITF primary	FBW7 activator	TEAD-YAP inh	GPR151 ag	MITF inh conf	AS interf ctr	others
FC(F)(F)c1ccccc1CN1CCN(Cc2ccc(Br)cc2)CC1	82*	0	-2	-1	9	23
CCOc1cc(CN2CCN(C3CCCCC3)CC2)ccc1OC	64*	0	-2	0	6	18
Cc1cc(C(=O)NCCN=C2NS(=O)(=O)c3ccccc32)ccc1[N+](=O)[O-]	1	0	-5	1	/	/
COc1ccc(/C=C2\SC(=O)NC2=Nc2ccccc2)cc1	20	0	-31	1	/	/
COc1ccc(-c2cc(C3CC3)nc(SCC(=O)c3ccc(Br)cc3)c2C#N)cc1	7	0	-2	-1	/	/
CCOc1ccc(OCCCNCCOC)cc1	57*	0	0	0	5	11
Cc1ccccc1CN1CCN(C(=O)c2cccs2)CC1	45	0	-28	1	/	/
O=c1cc(/C=C/c2ccc(O)cc2)nc2nn[nH]n12	57*	-1	1	-2	39*	-2	AS interf DR=>6.5
CCN1CCCC1CNCc1cccc(OC)c1OC (stereo not drawn)	-2	0	2	1	/	/
CCCCn1c(SC(CC)C(=O)Nc2ccc3c(c2)OCO3)nc2ccsc2c1=O (stereo not drawn)	69*	0	2	-1	0	0
CN(C)CCCNCC(=O)c1c(-c2ccccc2)n(C)c2ccccc12	51*	1	-12	0	-7	8
CS(=O)(=O)N(CC(=O)Nc1ccc(F)cc1)c1ccc(Oc2ccccc2)cc1	68*	1	-22	1	7	16
CCOC(=O)c1c(NC(=O)CN2CCN(CC)CC2)sc2c1CCC2	80*	0	-2	2	7	7
N#C/C(=C/c1ccccc1)c1cccc([N+](=O)[O-])c1	-11	0	4	0	/	/
Cc1cc(NC(=O)C(C)NCCCN(C)C)no1 (stereo not drawn)	63*	0	-1	1	2	12
Oc1ccc(CNc2cccc(Cl)c2)c2cccnc12	52*	-1	15	-1	107*	100*
COc1cccc(CN2CCN(Cc3cccc(C)c3)CC2)c1OC	76*	0	1	1	2	7
CCCCCOC(=O)c1ccc(N2C(=O)C3C4CCC(C4)C3C2=O)cc1 (stereo not drawn)	-11	0	-4	-1	/	/
O=C(/C=C/c1ccco1)NC(=S)Nc1cccc(C(=O)O)c1	69*	-1	-27	-1	62*	10	AS interf DR=>6.5
COc1ccc2[nH]c3c(=O)n(CCCCC(=O)NC(C)C)c(=S)[nH]c3c2c1	9	1	0	0	/	/
CC(C)(C)C(=O)CN1C(=O)COc2ccccc21	67*	0	-21	3	12	8
OCCN1CCN(Cc2cc(Br)cs2)CC1	73*	0	-5	0	-1	-1
O=C(c1cccnc1)N1CCN(Cc2ccc(Br)cc2)CC1	69*	0	7	3	-5	-4
CCC(C(=O)O)N1C(=O)/C(=C\c2cccc(F)c2)SC1=S (stereo not drawn)	-3	0	-5	0	/	/
Cc1cc(NC(=O)C(C)NC2CCCC2)no1 (stereo not drawn)	52*	0	-3	0	-2	7
SMILES	MITF primary	FBW7 activator	TEAD-YAP inh	GPR151 ag	MITF inh conf	AS interf ctr	others
O=C(COc1ccc(Cl)cc1)NCC(c1cccs1)S(=O)(=O)c1cccs1 (stereo not drawn)	14	0	4	1	/	/
O=C(c1ccncc1)N1CCN(Cc2ccccc2Br)CC1	62*	0	0	0	-10	-2
O=C(NC1CCN(C(=O)CN2CCOCC2)CC1)c1ccccc1F	69*	1	-1	-1	-12	-11
O=C(c1cccc(F)c1)N1CCN(Cc2cccnc2)CC1	87*	0	-3	0	-4	0
O=C(Nc1ccc(Cl)cc1C(=O)c1ccccc1)c1ccc(Nc2nc(-c3ccccc3)c3cc(Cl)ccc3n2)cc1	9	0	-1	0	/	/
COc1cc(/C=N/NC(=O)c2cncc(Br)c2)cc(Br)c1O	7	0	-4	-1	/	/
COc1ccc(C(=O)/C=C/Nc2ccc(O)cc2C)cc1OC	7	0	-14	-1	/	/
COc1cccc(CC(=O)Nc2nnc(-c3ccco3)c(-c3ccco3)n2)c1	63*	-1	-4	1	80*	15	AS interf DR=>6.5
COc1ccc(NC(=S)NCC(C)C)c(OC)c1	65*	0	7	0	12	14
O=C(O)Cc1ccc(NC(=O)CCN2C(=O)c3ccccc3C2=O)cc1	-9	0	-2	0	/	/
CC(C)NC(=O)C1CCN(Cc2ccccc2Cl)CC1	54*	0	4	0	-10	-6
CCCC(=O)Nc1ccc(NC(=S)NC(=O)c2ccc(OC)cc2)cc1	8	0	-11	-2	/	/
O=C(Nn1c(=S)[nH]c2ccccc2c1=O)c1ccccc1	-11	0	-15	0	/	/
Cc1cn2c3c(=O)n(C)c(=O)n(C)c3nc2n1CCc1ccccc1	55*	0	10	-1	-4	16
NC(=O)C1CCN(S(=O)(=O)c2cccc(S(=O)(=O)N3CCOCC3)c2)CC1	18	0	-14	-1	/	/
CCCNC(=O)c1cnc(NC2CCN(Cc3ccccc3)CC2)s1	74*	0	2	-1	-5	9
CC(=O)c1ccc(NC(=O)Nc2ccc(Cl)c(Cl)c2)cc1	-3	0	-83	-1	/	/
COc1ccc(/C=C2\N=C(c3ccc(C)cc3)NC2=O)cc1	6	1	14	0	/	/
COc1ccc(NC(=O)COC(=O)c2cc3ccccc3cc2OC)cc1Cl	8	0	2	0	/	/
Cc1nc2ccccn2c1-c1csc(Nc2cccc(Cl)c2C)n1	1	0	21	0	/	/
O=c1[nH]c(CN2CCCCC2)nc2sc3c(c12)CCC3	-1	1	3	-1	/	/
COc1ccc(CCNc2cc(-c3c(C)nn(C)c3C)ncn2)cc1	9	0	10	1	/	/
Cc1ccc2[nH]c(C)c(CCNC(=O)c3cccc([N+](=O)[O-])c3)c2c1	74*	0	14	0	8	17
COc1ccccc1CN1CCN(C(=O)c2cccc(F)c2)CC1	49	0	4	0	/	/
COc1ccccc1Oc1ncnc2sc(C)c(C)c12	-1	0	1	1	/	/
CCS(=O)(=O)N1CCN(C(C)CCc2ccccc2)CC1 (stereo not drawn)	51*	0	18	1	6	12
